# Screens (PubChem)
# VACV Venus inh – inhibitors of vaccinia virus (Venus reporter); Vaccinia virus Venus reporter expression, fluorescence; Potency, µM (titrated, usually from 36.5 µM), for the others: at the top dose activity change, negative = inhibition, most hits filed as inhibitors; 330,000 compounds, 0.46% hits; AID 720580; calls by dose curve; tested in A549 cells; note: potency is the fitted concentration of half-maximal effect; nearly all actives have a fitted effect of over 30% in size
# FMDV antiviral – blocks foot and mouth disease virus | 410,000 compounds, 1.2% hits | AID 1159524 | FMDV antiviral cell-based qHTS | Potency, µM (top dose mostly 57.9 µM), for inactives: at the highest dose activity change, negative = inhibition, actives largely listed as inhibitors; calls by dose curve; tested in HEK293T cells; note: read-out not given here; potency is the fitted concentration of half-maximal effect; nearly all actives have a fitted effect of over 45% in size
# VACV mCherry inh – inhibitors of vaccinia virus infection (mCherry reporter signal). Vaccinia virus mCherry reporter infection, fluorescence. 310,000 compounds, 0.63% hits. Potency, µM (titrated, usually from 36.5 µM), inactives show top-dose activity change, negative = inhibition, usual class: inhibitors; calls by dose curve; tested in A549 cells; note: potency is the fitted concentration of half-maximal effect; nearly all actives have a fitted effect of over 35% in size
# Marburg entry inh – blocks Marburg virus binding to or entry into cells | Marburg virus pseudotyped entry inhibition, cell reporter | Potency, µM (doses to about 37.8 µM), without a hit: top-dose activity change, negative = inhibition, usual class: inhibitors | 300,000 compounds, 1.8% hits; calls by dose curve; tested in HEK293 cells; note: potency is the fitted concentration of half-maximal effect
# HCMV inh – inhibitors of human cytomegalovirus. activity change, negative = inhibition, % at 57.5 µM. AID 1259415. HFF cells, HCMV-luciferase reporter, 72 h; active compounds read low. 410,000 compounds, 4.5% hits; in the data active = activity change below about -60%; inconclusive = no clear call, values can overlap the other calls; inactive = above about -39%
#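 Two compound doses tested in HFFs infected with HCMV-luciferase, MOI 1 PFU/cell, 72 h at 37C. Lysate luminescence read with OneGlo; data normalized against buffer-only and 10uM Salinomycin inhibitor controls.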
# LASV entry inh – blocks Lassa virus binding to or entry into cells | Lassa virus pseudotype entry inhibition, cell reporter | Potency, µM (top dose mostly 37.9 µM), for the others: at the highest dose activity change, negative = inhibition, actives largely listed as inhibitors | 300,000 compounds, 1.2% hits | AID 540256; calls by dose curve; tested in HEK293 cells; note: potency is the fitted concentration of half-maximal effect; nearly all actives have a fitted effect of over 50% in size
# An asterisk follows results filed as active; i = inactive; ? = inconclusive; nt = no result given; + = active, no number; [ ] = dose if it differs, or a comment. Compounds with a hit are over-represented: about 6.5% of the library has one in this group of screens. % is set by controls: 0 for no effect and ±100 for the full control effect.
SMILES,VACV Venus inh,FMDV antiviral,VACV mCherry inh,Marburg entry inh,HCMV inh,LASV entry inh
CC1CCCCC12NC(=O)N(CC(=O)NCc1ccc3c(c1)OCO3)C2=O (centres undefined),11.8%,8.4%,-1.5%,0.4%[46.1 µM],-80.4*,6.4%
COc1cc(CN2CCc3ccccc3C2)ccc1O,nt,31.6µM*,nt,nt,-99.6*,nt
CCCCOC(=O)c1ccc(NC(=S)NC(=O)c2c(Br)c(C)nn2C)cc1,0.4%,-15.6%,i,?,-64.2*,4.0%
C[C@H]1CN([C@@H](C)CO)C(=O)CCCn2nncc2CO[C@@H]1CN(C)C(=O)Nc1ccccc1F,nt,nt,nt,nt,-12.3,nt
Cc1ccc(-n2ncc(C(=O)NCCN3CCc4ccccc4C3)c2C2CCN(C(=O)OC(C)(C)C)CC2)cc1,-27.4%,-6.4%,-15.9%,nt,+,?
CC(C)CNC(=O)c1cccc(NC(=O)c2ccc(Cl)c([N+](=O)[O-])c2)c1,-9.8%,28.2µM*,-9.2%,?,-15.0,?
CC(C)Cn1c(N)c(C(=O)COC(=O)/C=C/c2cccs2)c(=O)n(C)c1=O,-14.2%,17.8µM*,i,?,-73.1*,?
C#CCN1C(=O)C(O)(CC(=O)c2ccc(OC)c(OC)c2)c2ccccc21 (centres undefined),nt,?,nt,?,26.0,-18.1%
CCC(=O)N/C(N)=N/c1nc(C)c2cc(C)c(C)cc2n1,?,-15.0%,?,-0.2%[46.1 µM],-8.2,-7.5%
COc1cc(CN2CCN(c3cc(C)ccc3C)CC2)ccc1O,nt,-29.4%,nt,-0.8%,-72.8*,nt
COc1ccc2c3n([n+]([O-])c2c1)C(C)CN=C3c1cc(Cl)c(N)c(Cl)c1 (centres undefined),nt,nt,nt,nt,58.3,nt
Cc1ccc(S(=O)(=O)N(C)C)cc1NC(=O)CN1C(=O)NC2(CCCCCC2)C1=O,-5.1%,-12.4%,-6.5%,-7.9%,2.3,5.9%
COc1ccc(NS(=O)(=O)c2ccc(-n3nnc4ccccc43)c([N+](=O)[O-])c2)cc1,-11.4%,6.8%,-2.6%,2.1%,-62.7*,-15.9%
O=C(NCc1ccc(Cl)cc1)c1ccc(NC(=O)N2CC3CCCN3c3ccccc32)cc1 (centres undefined),-16.3%,-10.5%,-4.9%,-14.9%[46.1 µM],-8.6,-13.2%[46.1 µM]
COc1cccc(Cn2c(=O)c(-c3ccc(Cl)cc3)nc3cncnc32)c1,nt,-15.1%,nt,nt,nt,nt
Cc1ccc(NC(=O)CN2C(=O)CC(c3ccc(F)cc3)=Nc3ccccc32)cc1F,?,10.0%,?,nt,-81.4*,5.7%[46.1 µM]
CC1CCCN(C(=O)c2cc3ccc4cccnc4c3[nH]2)C1 (centres undefined),-14.8%,14.1µM*,-0.3%,nt,-81.0*,-14.2%[46.1 µM]
Cc1ccc2ccc[n+](Cc3ccccc3)c2c1,-27.9%,-10.0%,-19.7%,nt,-82.0*,nt
O=C1C(=Cc2ccccc2[N+](=O)[O-])Cc2ccccc21,?,?,?,nt,-95.6*,nt
Cc1ccc(-n2c(-c3ccccc3)c[n+]3c2CCc2ccccc2-3)c(C)c1,?,2.82µM*,?,?,-96.9*,1µM*
Cc1cc(-c2nc3ccccc3s2)ccc1N,-18.7%,-73.3%,-21.6%,?,-2.6,3.55µM*
CCCOc1cccc(-c2cc(C(=O)NN)c3ccccc3n2)c1,-11.5%,?,-29.2%,?,-28.0,?
Cc1cccc(C(=O)N2CCc3cc(CNS(=O)(=O)c4cccs4)ccc32)c1,-28.3%,?,-22.0%,nt,-61.8*,?
C[C@@H]1O[C@@H](O[C@H]2C[C@@H](O)[C@]3(CO)[C@H]4[C@H](O)C[C@]5(C)[C@@H](C6=CC(=O)OC6)CC[C@]5(O)[C@@H]4CC[C@]3(O)C2)[C@H](O)[C@H](O)[C@H]1O,0.631µM*,?,0.501µM*,0.0651µM*,nt,0.0461µM*
COc1ccccc1NC(=O)c1oc2ccccc2c1NC(=O)Cc1cccs1,?,?,?,-8.2%[46.1 µM],18.4,-13.7%[46.1 µM]
SMILES,VACV Venus inh,FMDV antiviral,VACV mCherry inh,Marburg entry inh,HCMV inh,LASV entry inh
O=c1c(-c2cccs2)nc2cnc(N3CCOCC3)nc2n1Cc1cccs1,nt,-22.0%,nt,nt,nt,nt
Cc1ccc(Cl)cc1N1CCN(C(=O)C2CCN(S(=O)(=O)c3cn(C)cn3)CC2)CC1,-8.9%,-7.7%,-15.4%,nt,-20.9,-2.2%[46.1 µM]
CS(=O)(=O)c1ncc(Cl)c(C(=O)Nc2ccc3ccccc3c2)n1,?,12.6µM*,10µM*,8.91µM*,-98.0*,?
Cc1ccc(Sc2c(CO)c(-c3ccccc3)nn2C)cc1,?,?,?,?,-83.4*,?
O=S(=O)(NC(=S)c1ccccc1)c1ccccc1,-3.7%,6.3%,i,1.2%[46.1 µM],-35.7,10.8%[46.1 µM]
COc1ccc(C2CC(=O)N(Cc3ccc(F)cc3)c3ccccc3S2)cc1OC (centres undefined),-17.1%,39.8µM*,-22.7%,-0.4%[46.1 µM],17.7,nt
CC1C(=O)C(C)(C)C(=O)OC1c1ccccc1 (centres undefined),nt,5.2%,nt,nt,-38.7,nt
Cc1ccc(C)c(CSc2cn(CCNC(=O)c3cccs3)c3ccccc23)c1,-12.1%,?,-15.6%,?,-83.4*,?
Cc1cc(C)c(/C=C/c2onc(C)c2S(=O)(=O)N2CCC(C(=O)Nc3ccc(Cl)c(C(F)(F)F)c3)CC2)c(C)c1,-12.5%[7.34 µM],?,-17.3%[7.34 µM],nt,-96.8*,24.7%[46.1 µM]
CCc1ccc(Nc2ncc3c(n2)CC(C)CC3=O)cc1 (centres undefined),-6.6%,72.9%,-1.7%,?,64.9,?
O=C(CCn1cnc2ccccc21)N/N=C/C=C/c1ccccc1,-12.6%,-19.6%,i,?,0.1,-8.1%[46.1 µM]
O=C(NCC1CCC2(CCN(Cc3cnn(-c4ccc(F)cc4)c3)CC2)O1)c1ccccc1 (centres undefined),-13.4%,-5.6%,i,nt,nt,nt
CCOC(=O)c1c(NC(=S)NC(=O)c2ccc(Cn3cc(Cl)cn3)o2)sc2c1CCC(C)C2 (centres undefined),28.2µM*,17.0%,20µM*,-0.2%,-71.0*,nt
CCOc1ccccc1NC(=O)c1ccc(OCC)c([N+](=O)[O-])c1,-9.9%,-21.6%,i,15.4%,-65.0*,14.4%
CCc1ccc(S(=O)(=O)Nc2cc(SCC(=O)O)c(O)c3ccccc23)cc1,nt,?,nt,?,63.4,?
COc1ccc(NC(=O)CN2C(=O)CSc3ccc(S(=O)(=O)N(C)C)cc32)cc1OC,0.6%,-13.1%,-13.0%,nt,23.0,7.0%[46.1 µM]
Oc1ccc(N=Nc2ccccc2C(F)(F)F)c2cccnc12,?,-6.8%,?,nt,-97.4*,nt
CC(C)NC[C@@H](O)COc1ccccc1-n1cccc1,nt,-13.1%,nt,nt,nt,nt
O=C(N/N=C/c1ccccc1)c1c(O)c2ccccc2[nH]c1=O,-19.0%,1.1%,-24.6%,4.7%,-91.6*,?
CCOc1ccc(C(c2c(O)cc(C)n(Cc3ccco3)c2=O)N2CCN(C)CC2)cc1 (centres undefined),-5.9%,-16.0%,-10.4%,nt,20.6,?
Cc1ccccc1CN1N=C(/C=C/c2ccccc2)CCC1=O,-12.4%,?,-16.4%,6.6%[14.2 µM],1.8,7.94µM*
Cc1cccc(N2CCN(C(=O)Cn3ncc4c3-c3cc(C)ccc3OC4)CC2C)c1 (centres undefined),-3.1%,-14.1%,-16.4%,?,-18.6,nt
